This is an account of results in PubChem BioAssay.

Records with an inconclusive call do not appear. Activity calls are given as the source filed them.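 Rule for the calls, unless noted: active = inhibition above 54%, about 3 SD of non-fluorescent compounds; inactive = the rest.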

Assay [1] in a line: rapamycin-like changes in RPL19A-GFP expression – cell-based, S. cerevisiae, multiplex flow cytometry, primary screen (AID 1862; in the data active = percent of DMSO control GFP below about 86%;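 note: lower values mimic rapamycin by blocking the RPL19A rise seen in DMSO cells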). The note with it: S. cerevisiae RPL19A-GFP strain, flow cytometry fluorescence, 3 h; at 10 µM; stronger effect = lower value. A general note: In flow cytometry, cells or beads pass a laser one at a time.
A short description of assay [2]: TOR pathway GLN3 branch reporter MEP2-GFP changes – S. cerevisiae, multiplex flow cytometry, primary screen (AID 1867;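 active = GFP response, as percent of the DMSO control, above the screen-wide mean plus 3 SD, about 139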;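 note: median GFP channel fluorescence of barcode-gated MEP2-GFP cells measured by flow cytometry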). The note with it: S. cerevisiae MEP2-GFP strain, 3 h, at 10 µM, stronger effect = higher value, 100% means same as DMSO wells.
A short description of assay [3]: TOR pathway RTG branch CIT2 reporter changes – S. cerevisiae, GFP fusion, multiplex flow cytometry, primary screen (AID 1870;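 active = percent response above a set limit, the screen-wide mean plus 3 SD, cut at about 130% in these data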;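 note: barcoded CIT2-GFP strain pooled with four other GFP strains with rapamycin as positive control; median GFP fluorescence per well over plate mean of DMSO wells so 100% = DMSO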). The note with it: S. cerevisiae CIT2-GFP expression, 3 h, at 10 µM, stronger effect = higher value.
Assay [4] is described as follows: TOR pathway LAP4-GFP level changes – S. cerevisiae, multiplex flow cytometry, primary screen (AID 1873;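 active = GFP signal, as percent of the solvent control, above the screen mean plus 3 SD, about 149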). The note with it: S. cerevisiae LAP4-GFP expression, 3 h, at 10 µM, stronger effect = higher value.
The nature of assay [5]: yeast AGP1-GFP level changes, GLN3 branch – cell-based, multiplex flow cytometry, S. cerevisiae, primary screen (AID 1887;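 active = GFP signal above the screen-wide mean plus 3 SD, that is over about 124.5% of the solvent control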;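 note: AGP1-GFP fusion strain of S. cerevisiae within a five-strain barcoded multiplex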). The note with it: 3 h, at 10 µM, stronger effect = higher value.
Assay [6] can be described thus: reduced mouse 2C T cell binding to pMHC/ICAM-1 vesicles – MLPCN validation set, flow cytometry, LFA-1/ICAM-1 modulator project, pilot screen (AID 2523;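 active = response below a set limit, under 55% cells CD8-positive and vesicle-bound, and CD8 cells' 90th-percentile brightness under 279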;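 for vesicle binding response: mean PE anti-B7-1 fluorescence of CD8+ cells relative to row control; 100% = QL9-loaded vesicles with DMSO vehicle in the same plate row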). The note with it: 2C mouse CD8+ T cells, at 7 µM, stronger effect = lower value; double positive events: measured here: CD8+/vesicle+ event percentage.
In assay [7] the target is Integrin beta-1 (Homo sapiens) + Integrin alpha-4 (Homo sapiens) (UniProt P13612+P05556). Put plainly: alpha4beta1 integrin LIBS antibody binding reduction – U937 cells, HUTS-21 mAb, flow cytometry, validation set, VLA-4 allosteric modulator project, pilot screen (AID 2674;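 active = inhibition above 50%, about 3 SD of the validation set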;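 note: antibody binding induced by the VLA-4 ligand LDV present at three times its Kd; 0% = LDV ligand with antibody and no compound and 100% = antibody without LDV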). The note with it: HUTS-21 LIBS mAb binding, at 6.7 µM, stronger effect = higher value, binding induced by LDV ligand.

Assay [8] in a line: calorie-restriction mimetic ROS inhibitors, yeast – validation compound set, pilot screen (AID 2706;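 active = superoxide response below 65% of plate, a cut near 3 SD across the whole screen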;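 note: yeast exposed to compound for one week at 30 degrees C before staining; 100% = mean of all compound wells on the same plate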). The note with it: S. cerevisiae aging, superoxide DHE fluorescence; at 10 µM; stronger effect = lower value.
The target in assay [9] is Beta-adrenergic receptor kinase 1 (Homo sapiens) (UniProt P25098). The assay is described as follows: GRK2 binders displacing RNA aptamer, biochemical, validation, human GRK2, bead flow cytometry (AID 488806;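 active = aptamer binding inhibition above 30%, about 3 SD of noise from non-fluorescent compounds; inactive = inhibition at or below 30%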). The note with it: bead-bound GRK2, FAM-aptamer displacement, at 10 µM, stronger effect = higher value.
For assay [10], the target named is Beta-2 adrenergic receptor (Homo sapiens) (UniProt P07550). The assay is described as follows: agonist-induced loss of surface beta2AR – cell-based, FAP fluorogen, flow cytometry, validation set, pilot screen (AID 504459;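 active = percent response above 42, roughly 3 SD of non-fluorescent test compounds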;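 note: agonist-driven loss of surface beta2AR via internalization measured by FAP dye flow cytometry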). The note with it: Am2.2-beta2AR cells, at 10 µM, stronger effect = higher value.
Assay [11] deals with AP-2 complex subunit beta (Homo sapiens) (UniProt P63010). The assay is described as follows: beta-arrestin/AP2 interaction blockers – biochemical, validation set, GST-AP2 beads, flow cytometry, pilot screen (AID 504541).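 Note: AP2 carries R879A mutation and is captured from E. coli lysate; bead-bound FITC arrestin peptide fluorescence measuring arrestin peptide binding to AP2; 0% = DMSO wells and 100% = excess unlabeled arrestin peptide control.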 The note with it: FITC arrestin peptide, at 10 µM, stronger effect = higher value, AP2 beta2 appendage fragment, R879A mutant.
Assay [12] is described as follows: cytosolic pH regulators acting via V-ATPase – S. cerevisiae, pHLuorin, HTS validation (AID 504600; in the data active = response above about 15%;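 note: plate controls were DMSO for no effect and reference compound for full effect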). The note with it: V-ATPase proton transport, at 10 µM, stronger effect = higher value.
Assay [13] deals with anti-desmoglein-3 scFv antibody binding to human DSG3. Put plainly: blockers of pathogenic pemphigus antibody–desmoglein-3 binding – biochemical, validation compound set, bead-based, flow cytometry, pilot screen (AID 588368;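 active = binding below the plate cutoff, the plate median minus 3 SD, with a reading above zero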;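 note: signal is the median channel fluorescence of bead-bound GFP antibody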). The note with it: Protein G beads, DSG3-Fc, scFv-GFP binding, at 10 µM, stronger effect = lower value.
Assay [14] can be described thus: Nile Red efflux blockade in pump-expressing yeast – validation compound set, multiplex, phenotypic, pilot screen (AID 588506;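 active = efflux inhibition above 0.42, the validation set average plus 4 SD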;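 note: Nile Red retained in cells so higher fluorescence means more efflux inhibition; 0 = negative control wells and 1 = enniatin B 25 µM full block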). The note with it: S. cerevisiae pump-expressing triplex, Nile Red efflux flow cytometry; at 10 µM; stronger effect = higher value; the pumps come from Candida albicans.
The target in assay [15] is ATP-binding cassette sub-family B member 6 (Homo sapiens) (UniProt Q9NP58). Put plainly: blockers of ABCB6-driven porphyrin uptake – K562-ABCB6 cells, flow cytometry, validation set, pilot screen (AID 588550;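 active = inhibition above the screen-wide mean plus 3 SD, about 51%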;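 note: 0% = DMSO wells and 100% = benzethonium chloride 70 µM positive control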). The note with it: K562-ABCB6 porphyrin accumulation, 1 h, at 10 µM, stronger effect = higher value.
The nature of assay [16]: AML differentiation inducers, ER-HoxA9 marrow cells – cell-based, GFP/MAC1 double positive, flow cytometry, validation set, primary screen (AID 588685;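 active = differentiation response of at least 50%, scaled between solvent and reference control, from cells with both markers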;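 note: compound exposure lasts four days before antibody staining and flow analysis; 0% = DMSO wells and 100% = 5 µM fulvestrant positive control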). The note with it: stronger effect = higher value, normalized: vehicle 0, fulvestrant 100.

Chain of Integrin beta-1 (Homo sapiens) + Integrin alpha-4 (Homo sapiens) (P05556 whole entry, looked up): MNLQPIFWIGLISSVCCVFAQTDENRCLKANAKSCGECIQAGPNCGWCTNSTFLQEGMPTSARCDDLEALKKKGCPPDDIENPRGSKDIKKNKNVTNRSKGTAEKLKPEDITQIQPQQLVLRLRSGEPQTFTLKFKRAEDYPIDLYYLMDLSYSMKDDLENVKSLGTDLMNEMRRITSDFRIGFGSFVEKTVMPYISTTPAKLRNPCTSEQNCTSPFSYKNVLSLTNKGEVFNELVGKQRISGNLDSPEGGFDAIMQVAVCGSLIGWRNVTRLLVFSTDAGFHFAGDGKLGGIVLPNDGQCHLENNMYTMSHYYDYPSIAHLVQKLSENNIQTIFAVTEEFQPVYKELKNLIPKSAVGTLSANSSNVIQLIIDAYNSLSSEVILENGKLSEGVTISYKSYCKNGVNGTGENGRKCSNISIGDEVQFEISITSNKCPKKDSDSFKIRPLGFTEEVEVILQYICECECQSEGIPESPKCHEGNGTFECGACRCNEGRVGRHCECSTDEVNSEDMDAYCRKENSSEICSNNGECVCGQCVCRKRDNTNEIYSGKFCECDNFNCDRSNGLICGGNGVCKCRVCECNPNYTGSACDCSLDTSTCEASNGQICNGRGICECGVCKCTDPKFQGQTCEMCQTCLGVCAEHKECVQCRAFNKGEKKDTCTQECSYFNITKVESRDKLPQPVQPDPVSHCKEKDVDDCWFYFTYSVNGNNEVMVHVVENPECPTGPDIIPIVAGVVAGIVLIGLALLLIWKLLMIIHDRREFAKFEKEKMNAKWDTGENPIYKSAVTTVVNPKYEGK
Chain of Integrin beta-1 (Homo sapiens) + Integrin alpha-4 (Homo sapiens) (P13612 whole entry, looked up): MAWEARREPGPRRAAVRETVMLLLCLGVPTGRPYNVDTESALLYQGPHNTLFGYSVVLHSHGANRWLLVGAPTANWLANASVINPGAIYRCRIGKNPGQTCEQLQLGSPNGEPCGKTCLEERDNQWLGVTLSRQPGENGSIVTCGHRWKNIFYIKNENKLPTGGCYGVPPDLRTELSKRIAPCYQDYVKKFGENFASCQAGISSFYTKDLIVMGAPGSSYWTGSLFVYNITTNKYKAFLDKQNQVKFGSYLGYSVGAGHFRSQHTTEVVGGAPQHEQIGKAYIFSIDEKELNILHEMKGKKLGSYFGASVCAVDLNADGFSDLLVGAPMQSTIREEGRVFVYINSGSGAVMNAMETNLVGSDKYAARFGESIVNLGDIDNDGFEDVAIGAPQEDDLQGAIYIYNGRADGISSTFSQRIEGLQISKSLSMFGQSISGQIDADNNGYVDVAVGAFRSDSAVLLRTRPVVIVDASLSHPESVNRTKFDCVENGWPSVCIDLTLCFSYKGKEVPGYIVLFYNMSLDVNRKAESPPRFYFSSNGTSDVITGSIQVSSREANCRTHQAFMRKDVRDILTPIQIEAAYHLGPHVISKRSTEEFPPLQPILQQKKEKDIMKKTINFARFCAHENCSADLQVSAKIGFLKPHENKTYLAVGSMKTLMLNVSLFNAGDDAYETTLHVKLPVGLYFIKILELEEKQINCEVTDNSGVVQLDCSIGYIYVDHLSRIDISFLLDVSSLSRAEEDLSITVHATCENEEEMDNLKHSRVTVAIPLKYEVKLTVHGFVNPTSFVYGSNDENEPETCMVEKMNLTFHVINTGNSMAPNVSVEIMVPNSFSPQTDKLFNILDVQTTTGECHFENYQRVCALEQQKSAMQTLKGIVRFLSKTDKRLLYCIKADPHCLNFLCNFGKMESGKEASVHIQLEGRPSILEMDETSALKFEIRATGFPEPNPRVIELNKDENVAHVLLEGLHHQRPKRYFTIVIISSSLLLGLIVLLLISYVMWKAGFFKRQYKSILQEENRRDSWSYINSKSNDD
Chain of Beta-adrenergic receptor kinase 1 (Homo sapiens) (P25098 whole entry, looked up): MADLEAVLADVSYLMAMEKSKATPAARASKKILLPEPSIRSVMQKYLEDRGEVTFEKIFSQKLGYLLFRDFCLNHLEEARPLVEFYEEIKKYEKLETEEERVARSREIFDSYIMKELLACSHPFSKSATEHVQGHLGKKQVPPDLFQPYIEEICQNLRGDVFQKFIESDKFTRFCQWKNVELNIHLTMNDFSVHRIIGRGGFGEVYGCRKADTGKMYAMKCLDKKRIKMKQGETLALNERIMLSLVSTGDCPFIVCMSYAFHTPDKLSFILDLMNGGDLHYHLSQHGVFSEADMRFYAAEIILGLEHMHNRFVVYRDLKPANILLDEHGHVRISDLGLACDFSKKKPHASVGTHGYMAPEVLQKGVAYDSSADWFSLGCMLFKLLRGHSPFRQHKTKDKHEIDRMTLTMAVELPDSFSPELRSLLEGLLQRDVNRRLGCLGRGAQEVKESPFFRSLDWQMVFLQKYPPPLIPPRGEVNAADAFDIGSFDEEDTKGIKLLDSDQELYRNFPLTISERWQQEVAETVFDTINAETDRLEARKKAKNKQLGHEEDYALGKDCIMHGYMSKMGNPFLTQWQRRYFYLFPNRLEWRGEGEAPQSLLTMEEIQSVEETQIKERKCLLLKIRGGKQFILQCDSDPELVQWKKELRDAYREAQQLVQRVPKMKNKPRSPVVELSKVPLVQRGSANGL
Chain of Beta-2 adrenergic receptor (Homo sapiens) (P07550 whole entry, looked up): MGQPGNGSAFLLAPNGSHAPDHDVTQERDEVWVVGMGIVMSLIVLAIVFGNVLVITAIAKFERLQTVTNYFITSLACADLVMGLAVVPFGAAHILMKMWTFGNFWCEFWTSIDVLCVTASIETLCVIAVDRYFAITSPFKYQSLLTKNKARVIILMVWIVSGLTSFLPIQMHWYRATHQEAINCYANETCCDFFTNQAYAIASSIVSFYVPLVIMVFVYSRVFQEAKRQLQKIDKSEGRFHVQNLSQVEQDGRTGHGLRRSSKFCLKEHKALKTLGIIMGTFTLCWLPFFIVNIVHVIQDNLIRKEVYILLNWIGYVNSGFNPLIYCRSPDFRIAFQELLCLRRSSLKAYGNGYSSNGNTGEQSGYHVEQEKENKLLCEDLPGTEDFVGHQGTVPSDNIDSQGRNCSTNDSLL
Chain of ATP-binding cassette sub-family B member 6 (Homo sapiens) (Q9NP58 whole entry, looked up): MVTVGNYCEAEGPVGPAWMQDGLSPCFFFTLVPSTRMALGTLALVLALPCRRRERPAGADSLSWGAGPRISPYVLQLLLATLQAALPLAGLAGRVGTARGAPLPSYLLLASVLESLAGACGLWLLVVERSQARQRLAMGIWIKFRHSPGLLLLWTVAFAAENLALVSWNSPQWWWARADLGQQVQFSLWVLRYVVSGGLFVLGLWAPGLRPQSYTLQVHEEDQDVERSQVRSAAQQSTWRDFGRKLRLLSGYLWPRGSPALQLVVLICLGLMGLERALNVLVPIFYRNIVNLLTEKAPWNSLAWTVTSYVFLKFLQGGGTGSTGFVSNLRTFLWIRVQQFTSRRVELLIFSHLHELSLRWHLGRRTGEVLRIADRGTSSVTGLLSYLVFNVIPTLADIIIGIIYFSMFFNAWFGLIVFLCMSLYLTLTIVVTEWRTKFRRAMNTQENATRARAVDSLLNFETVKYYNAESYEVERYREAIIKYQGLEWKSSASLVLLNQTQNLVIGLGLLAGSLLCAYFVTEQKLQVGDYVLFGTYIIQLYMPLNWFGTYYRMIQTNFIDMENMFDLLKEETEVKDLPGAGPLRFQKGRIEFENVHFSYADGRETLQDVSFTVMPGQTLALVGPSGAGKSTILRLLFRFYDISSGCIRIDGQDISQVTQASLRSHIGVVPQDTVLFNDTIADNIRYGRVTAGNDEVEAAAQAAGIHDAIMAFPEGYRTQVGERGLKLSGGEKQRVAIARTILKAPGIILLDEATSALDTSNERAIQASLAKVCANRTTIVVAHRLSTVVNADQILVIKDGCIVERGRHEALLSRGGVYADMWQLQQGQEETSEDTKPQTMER
Chain of AP-2 complex subunit beta (Homo sapiens) (P63010 whole entry, looked up, the tested form may be a part, one chain of several): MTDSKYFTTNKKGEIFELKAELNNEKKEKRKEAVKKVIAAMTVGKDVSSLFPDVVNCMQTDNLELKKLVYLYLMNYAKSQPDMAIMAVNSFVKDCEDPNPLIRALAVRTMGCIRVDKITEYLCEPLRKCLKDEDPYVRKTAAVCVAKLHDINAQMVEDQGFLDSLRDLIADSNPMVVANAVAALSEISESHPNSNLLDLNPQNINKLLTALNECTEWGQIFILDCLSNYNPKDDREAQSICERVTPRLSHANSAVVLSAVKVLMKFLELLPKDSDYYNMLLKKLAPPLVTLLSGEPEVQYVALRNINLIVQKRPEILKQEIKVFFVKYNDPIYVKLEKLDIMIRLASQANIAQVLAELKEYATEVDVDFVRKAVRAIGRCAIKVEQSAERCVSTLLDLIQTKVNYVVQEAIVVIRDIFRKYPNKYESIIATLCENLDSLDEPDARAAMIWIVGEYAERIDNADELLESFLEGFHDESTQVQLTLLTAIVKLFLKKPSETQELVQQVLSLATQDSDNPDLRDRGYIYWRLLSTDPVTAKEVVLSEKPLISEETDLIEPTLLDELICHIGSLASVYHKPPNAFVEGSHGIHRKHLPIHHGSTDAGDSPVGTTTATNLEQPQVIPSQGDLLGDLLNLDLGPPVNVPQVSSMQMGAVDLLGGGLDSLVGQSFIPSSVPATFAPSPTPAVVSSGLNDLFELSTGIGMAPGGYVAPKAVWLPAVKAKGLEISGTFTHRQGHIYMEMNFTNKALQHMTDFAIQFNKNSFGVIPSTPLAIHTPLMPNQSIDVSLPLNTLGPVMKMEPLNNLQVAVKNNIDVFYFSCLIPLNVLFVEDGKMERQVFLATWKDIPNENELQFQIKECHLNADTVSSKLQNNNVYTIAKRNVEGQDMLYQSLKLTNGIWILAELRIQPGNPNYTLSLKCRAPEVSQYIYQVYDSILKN

As a reminder, the inhibition is the relative decrease from the control value, in per cent. Take `O=C(O)CCCN1C(=O)NC2NC(=O)NC21` (stereo not given): the percent of DMSO control GFP in assay [1] was 103% (inactive). In addition, the values for the GFP response vs DMSO in assay [2] and in [4] were 114% (inactive) and 86.1% (inactive), respectively. Further, the percent response of DMSO control in [3] is 101% (inactive). In assay [5], the GFP response, % of DMSO was 97.5% (inactive). In assay [6], this compound registered a double positive events of 64.9%. Further, in [6], the vesicle binding response is 914% (inactive). Also, the inhibition in assay [7] was -1.49% (inactive); in [11] it was 35.1% (inactive); in assay [15] it was 25% (inactive). The superoxide response (% of plate) in [8] was 106% (inactive). Besides, the aptamer binding inhibition in assay [9] was 3% (inactive). For the same compound, the response in assay [10] is 0.46% (inactive); in assay [12] it was -1.41% (inactive). In addition, in assay [13], the binding (% of control) is 98.4% (inactive). Further, the efflux inhibition (fraction of control) in assay [14] is -0.04 (inactive). The differentiation response in assay [16] is 33.5% (inactive).

Regarding `COc1ccc(-c2cc(C(=O)N3CCOCC3)c3cc(C)ccc3n2)cc1`, the percent of DMSO control GFP in [1] was 91.1% (inactive). In addition, the GFP response vs DMSO in [2] was 102% (inactive); in assay [4], 110% (inactive). Besides, the percent response of DMSO control in assay [3] is 101% (inactive). Further, in assay [5], the GFP response, % of DMSO is 107% (inactive). The compound also registered a double positive events in [6] of 73.1%. Also, in [6], the vesicle binding response is 206% (inactive). Further, the figures for the inhibition in assay [7], in assay [11] and in assay [15] were -8.78% (inactive), 9.71% (inactive) and 7% (inactive), respectively. Also, the superoxide response (% of plate) in assay [8] is 92% (inactive). Further, in [9], the aptamer binding inhibition was 1% (inactive). Besides, the results for the response in [10] and in assay [12] were -16.3% (inactive) and -6.37% (inactive), respectively. Further, the binding (% of control) in [13] is 104% (inactive). Also, the efflux inhibition (fraction of control) in assay [14] is -0.09 (inactive). Besides, the differentiation response in [16] was 9.79% (inactive).

For the compound `CCC(NC(C)C)C(O)c1ccc(O)c(O)c1` (stereo not given), the percent of DMSO control GFP in assay [1] was 103% (inactive). For the same compound, the GFP response vs DMSO in [2] was 102% (inactive); in [4], 104% (inactive). In assay [3], the percent response of DMSO control was 100% (inactive). Moreover, the GFP response, % of DMSO in [5] was 112% (inactive). Besides, the double positive events in assay [6] worked out at 60.7%. For the same compound, in assay [6], the vesicle binding response is 170% (inactive). Besides, the inhibition is -11.3% (inactive) in assay [7], -1.15% (inactive) in [11] and 2% (inactive) in assay [15]. For the same compound, the superoxide response (% of plate) in assay [8] was 86.8% (inactive). Moreover, the aptamer binding inhibition in [9] is 4% (inactive). Further, the response is 46% (active) in assay [10] and 0.42% (inactive) in [12]. In addition, the binding (% of control) in assay [13] is 105% (inactive). Also, the efflux inhibition (fraction of control) in assay [14] is -0.04 (inactive). Also, the differentiation response in assay [16] was -0.06% (inactive).

Take `COc1cc(COc2ccc3c(C)c(Cc4ccccc4)c(=O)oc3c2)cc(OC)c1OC`: the percent of DMSO control GFP in [1] is 102% (inactive). The GFP response vs DMSO was 103% (inactive) in [2] and 94% (inactive) in assay [4]. The percent response of DMSO control in assay [3] is 122% (inactive). In addition, the GFP response, % of DMSO in [5] is 98.9% (inactive). The double positive events in [6] came to 55%. For the same compound, the vesicle binding response in [6] is 38.9% (inactive). The inhibition is 5.77% (inactive) in assay [7], 3.79% (inactive) in [11] and -5% (inactive) in assay [15]. Further, the superoxide response (% of plate) in assay [8] was 117% (inactive). For the same compound, in [9], the aptamer binding inhibition is 3% (inactive). Besides, the response is 5.22% (inactive) in assay [10] and -1.95% (inactive) in [12]. Besides, in assay [13], the binding (% of control) is 97.2% (inactive). Further, the efflux inhibition (fraction of control) in [14] is 0.08 (inactive). For the same compound, in assay [16], the differentiation response was 3.18% (inactive).

In the case of `C[C@]12CC[C@@H]3c4ccc(O)cc4CC[C@H]3[C@@H]1CC[C@@H]2OC(=O)CCC(=O)O`, the percent of DMSO control GFP in assay [1] was 102% (inactive). Besides, the GFP response vs DMSO in [2] is 103% (inactive); in assay [4], 127% (inactive). In addition, in assay [3], the percent response of DMSO control is 91.3% (inactive). Moreover, the GFP response, % of DMSO in [5] is 98.6% (inactive). The compound further came in with a double positive events in assay [6] of 62.4%. In addition, the vesicle binding response in assay [6] was 223% (inactive). Moreover, the values for the inhibition in [7], in [11] and in assay [15] were -15.8% (inactive), 50.5% (inactive) and -12% (inactive), respectively. Besides, the superoxide response (% of plate) in [8] was 86% (inactive). In assay [9], the aptamer binding inhibition is -7% (inactive). Further, the results for the response in [10] and in assay [12] were 3.34% (inactive) and -4.55% (inactive), respectively. For the same compound, the binding (% of control) in assay [13] was 105% (inactive). Also, the efflux inhibition (fraction of control) in assay [14] was 0.46 (active). For the same compound, the differentiation response in [16] is 42.2% (inactive).
